PI5P4K alpha inh – inhibitors of human PI5P4K alpha. PI5P4Kalpha enzyme, ADP-Glo luminescence, 60 min; hits give low values. max response, %. hit rate 1.2% among 330,000. AID 652105. P48426; active = max response of -50% or lower; inconclusive = between -30% and -50%; inactive = -30% or higher; note: value at the top dose of about 77 µM; % is set by controls: 0 for no effect and ±100 for the full control effect
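Luminescence from ADP-Glo served as readout of PI5P4Kalpha activity in a qHTS format. Reaction: enzyme, substrate, compound, ATP at 5 microM final, 60 min at RT.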
HP1b binding inh – inhibitors of HP1-beta chromodomain binding to methylated histone tails; AlphaScreen HP1-beta / biotin-H3K9me3 peptide binding; hit rate 0.56% among 390,000; AID 540317; Potency, µM (top dose mostly 114 µM), inactives show at the highest dose activity change, negative = inhibition, most hits filed as inhibitors; note: potency is the fitted concentration of half-maximal effect; nearly all actives have a fitted effect of over 70% in size
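HP1-beta protein (50 nM final) preincubated 30 min at room temperature with biotinylated H3(1-18)K9me3 peptide (50 nM) in PBS pH 7.4, 0.01% Tween-20, then compound added for 30 min. AlphaScreen streptavidin donor/nickel chelate acceptor beads (10 ug/mL final), 30 min dark, luminescence read.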
BAZ2B inh – BAZ2B (human) inhibition; Q9UIF8; AlphaScreen BAZ2B-H3K14Ac peptide displacement; Potency, µM (doses to about 114 µM), for the others: at the top dose activity change, negative = inhibition, actives largely listed as inhibitors; hit rate 4.4% among 360,000; AID 504333; note: potency is the fitted concentration of half-maximal effect; % is set by controls: 0 for no effect and ±100 for the full control effect; nearly all actives have a fitted effect of over 60% in size
Target sequence (Q9UIF8 whole entry, looked up): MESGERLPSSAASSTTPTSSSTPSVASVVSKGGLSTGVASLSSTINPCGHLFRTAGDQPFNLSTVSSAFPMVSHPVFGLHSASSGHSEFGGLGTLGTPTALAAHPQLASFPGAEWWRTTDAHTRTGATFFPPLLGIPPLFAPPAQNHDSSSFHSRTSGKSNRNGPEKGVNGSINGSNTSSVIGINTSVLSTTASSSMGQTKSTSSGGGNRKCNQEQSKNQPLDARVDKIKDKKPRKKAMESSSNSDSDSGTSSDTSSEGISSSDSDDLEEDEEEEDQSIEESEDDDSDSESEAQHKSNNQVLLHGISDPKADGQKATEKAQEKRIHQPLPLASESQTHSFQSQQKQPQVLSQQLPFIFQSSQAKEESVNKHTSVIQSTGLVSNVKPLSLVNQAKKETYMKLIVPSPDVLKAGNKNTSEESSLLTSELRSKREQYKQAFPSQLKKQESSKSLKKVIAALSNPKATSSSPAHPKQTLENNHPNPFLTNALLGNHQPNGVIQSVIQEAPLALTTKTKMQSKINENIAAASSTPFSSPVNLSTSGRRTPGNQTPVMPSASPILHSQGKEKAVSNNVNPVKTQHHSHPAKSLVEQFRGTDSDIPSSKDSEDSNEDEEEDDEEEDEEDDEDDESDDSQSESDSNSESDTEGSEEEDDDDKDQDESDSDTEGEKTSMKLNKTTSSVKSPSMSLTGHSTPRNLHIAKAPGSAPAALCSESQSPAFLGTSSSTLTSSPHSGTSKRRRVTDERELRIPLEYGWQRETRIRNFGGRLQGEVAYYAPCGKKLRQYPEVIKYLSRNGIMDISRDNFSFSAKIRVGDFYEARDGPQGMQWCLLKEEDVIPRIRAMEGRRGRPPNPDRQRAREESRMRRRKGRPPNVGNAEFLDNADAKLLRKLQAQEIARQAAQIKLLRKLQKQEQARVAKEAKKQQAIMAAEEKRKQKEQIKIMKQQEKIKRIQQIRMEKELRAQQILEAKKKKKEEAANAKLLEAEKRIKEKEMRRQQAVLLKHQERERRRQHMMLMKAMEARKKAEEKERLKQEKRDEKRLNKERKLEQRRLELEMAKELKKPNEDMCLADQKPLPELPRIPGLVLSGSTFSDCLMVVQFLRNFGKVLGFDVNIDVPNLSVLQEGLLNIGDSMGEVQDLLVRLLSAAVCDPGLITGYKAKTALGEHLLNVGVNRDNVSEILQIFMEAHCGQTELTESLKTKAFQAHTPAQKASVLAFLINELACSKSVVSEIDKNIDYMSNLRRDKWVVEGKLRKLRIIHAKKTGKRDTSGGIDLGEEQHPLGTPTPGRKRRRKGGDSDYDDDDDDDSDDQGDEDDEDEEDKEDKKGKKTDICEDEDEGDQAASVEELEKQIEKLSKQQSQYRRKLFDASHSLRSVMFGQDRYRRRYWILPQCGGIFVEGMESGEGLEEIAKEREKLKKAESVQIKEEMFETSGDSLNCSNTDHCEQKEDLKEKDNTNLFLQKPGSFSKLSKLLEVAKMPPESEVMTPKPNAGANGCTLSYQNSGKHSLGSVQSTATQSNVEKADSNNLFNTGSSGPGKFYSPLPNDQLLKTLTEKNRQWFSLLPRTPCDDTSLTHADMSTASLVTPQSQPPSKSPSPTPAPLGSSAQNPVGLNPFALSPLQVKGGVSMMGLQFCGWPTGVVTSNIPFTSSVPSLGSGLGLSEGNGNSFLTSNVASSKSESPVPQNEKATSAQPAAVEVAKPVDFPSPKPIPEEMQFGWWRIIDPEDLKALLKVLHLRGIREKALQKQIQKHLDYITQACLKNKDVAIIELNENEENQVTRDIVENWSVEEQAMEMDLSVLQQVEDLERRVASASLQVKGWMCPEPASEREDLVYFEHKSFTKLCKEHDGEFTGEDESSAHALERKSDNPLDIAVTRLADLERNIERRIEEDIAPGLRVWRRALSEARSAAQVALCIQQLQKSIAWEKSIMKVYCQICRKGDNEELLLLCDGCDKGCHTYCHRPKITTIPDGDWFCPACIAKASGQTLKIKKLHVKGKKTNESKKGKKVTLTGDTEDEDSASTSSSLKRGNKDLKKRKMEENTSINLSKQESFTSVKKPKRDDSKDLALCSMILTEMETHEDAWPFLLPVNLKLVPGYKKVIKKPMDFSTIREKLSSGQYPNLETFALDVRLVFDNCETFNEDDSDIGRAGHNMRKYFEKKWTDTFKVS
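Inhibition is scored as reduced AlphaScreen emission. The BAZ2B/b-H3(5-23)K14Ac complex (50 nM each) in PBS pH 7.4, 0.01% Tween-20 meets compound (up to 110 uM) for 30 min at RT before bead addition.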
G9a block – blocks human histone lysine methyltransferase G9a; G9a H3K9 monomethylation, AlphaScreen, 2 h; Potency, µM (titrated, usually from 102 µM), without a hit: at the highest dose activity, negative = inhibition, usual class: inhibitors; hit rate 8.8% among 350,000; note: potency is the fitted concentration of half-maximal effect; % is set by controls: 0 for no effect and ±100 for the full control effect; nearly all actives have a fitted effect of over 75% in size
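Quantitative HTS format: methyltransferase activity on a biotin-tagged H3K9 peptide is measured by AlphaScreen, using a rabbit anti-monomethyl-H3K9 antibody with streptavidin donor and anti-IgG acceptor beads. Final levels are 20 nM enzyme, 500 nM peptide, 20 uM SAM; 2 h RT.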
PLK1 PBD inh – inhibitors of human PLK1 polo-box domain binding. AID 720504. hit rate 2.8% among 360,000. Plk1 PBD binding of FITC phosphopeptide, fluorescence polarization. Potency, µM, without a hit: max response, negative = inhibition, hits mostly inhibitors; note: potency is the fitted concentration of half-maximal effect; series mostly up to about 57 µM; % is set by controls: 0 for no effect and ±100 for the full control effect; nearly all actives have a fitted effect of over 65% in size
JMJD2A Tudor – JMJD2A Tudor domain (human) inhibition; Potency, µM (top dose mostly 114 µM), for inactives: top-dose activity change, negative = inhibition, actives largely listed as inhibitors; hit rate 4.4% among 390,000; AlphaScreen JMJD2A-Tudor / H3K4me3 peptide binding; note: potency is the fitted concentration of half-maximal effect; % is set by controls: 0 for no effect and ±100 for the full control effect; nearly all actives have a fitted effect of over 50% in size
* = called active by the depositor; ? = inconclusive; · = no result shown; [ ] = dose if it differs, or a comment. A selection: hits, their analogues and other compounds. The true share with any hit is near 12%. Unless noted, calls come from the whole dose curve; as a rule, active = well fitted curve in the direction sought with a large enough effect; inconclusive = small, poorly fitted or top-dose-only effect, or another doubt; inactive = no such curve, though single readings can be large; an effect the other way counts as inactive or inconclusive.

SMILES	PI5P4K alpha inh	HP1b binding inh	BAZ2B inh	G9a block	PLK1 PBD inh	JMJD2A Tudor
O=C(O)[C@H](CSCc1ccccc1)NS(=O)(=O)c1ccc(F)cc1	9	5%	-5%	10µM*	-17%	?
CC1CCCN(C(=O)C2CCN(C(=O)Nc3ccccc3)CC2)C1 (stereo not given)	2	38%	12%	15%[59 µM]	-9%	-14%
O=C(Cn1c(=O)n(Cc2ccc3c(c2)OCO3)c(=O)c2oc3ccccc3c21)Nc1ccccc1F	·	47%	-16%	2%[59 µM]	·	11%
COc1ccc(C(c2nnnn2Cc2cccs2)N2CCN(c3ccc(F)cc3)CC2)cc1OC (stereo not given)	-13	?	?	?	21µM*	45µM*
COc1ccc(NC(=O)/C(Cl)=C(/Cl)S(=O)Cc2ccc(Cl)cc2)cn1 (stereo not given)	-3	50%	-15%	11µM*	1.3µM*	-28%
CCOc1cc(/C=N/Nc2ccc(C(=O)O)cc2)ccc1OC(=O)c1ccccc1C	5	7%	?	35µM*	?	?
COc1ccc(-n2c(C)cc(-c3cn4cccc(C)c4n3)c2C)cc1	-3	-11%	40µM*	?	-5%	?
O=C(Nn1cnnc1)c1cc(-c2ccccn2)nc2ccccc12	-12	35%	-32%	-33%[12.7 µM]	-1%	-12%
Cn1cccc1C(=O)N1CCC2(CCCN(Cc3ccc(C#N)cc3)C2)CC1	·	·	·	-1%[12.7 µM]	·	·
COc1cccc(N2CCN(C(=O)c3ccc(CS(=O)c4ccc(C)cc4)o3)CC2)c1 (stereo not given)	-5	3%[57 µM]	-27%	50µM*	-19%	-11%
CCOC(=O)C1CCCN(C(=O)c2ccccc2Oc2ccccc2)C1 (stereo not given)	-2	20%	17%	11%	-2%	-3%
CCOC(=O)c1ccc(S(=O)(=O)Nc2cc(S(=O)(=O)N3CCOCC3)ccc2O)cc1	?	?	·	·	5.3µM*	?
CN(C)c1ccc(CNC(=O)C2CCN(c3nc4ccccc4[nH]3)CC2)cc1	·	-4%[57 µM]	?	16µM*	·	?
CCCCN1C(=O)/C(=c2\sc3nc(=O)c(-c4ccccc4)nn3c2=O)c2ccccc21	?	?	?	?	27µM*	?
COc1cc(CN(C(=O)c2ccccc2F)C2CCS(=O)(=O)C2)cc(OC)c1OC (stereo not given)	·	5%	0%	14%[59 µM]	·	-18%
O=C(CN1CCCCC1)Nc1ccc(N2CCCCCC2)cc1	-7	?	14µM*	18µM*	-8%	50µM*
CCc1ccc(NC(=S)Nc2cccc3cnccc23)cc1	-27	-4%	?	45µM*	-51%	-15%
COc1ccc(CN(CC(O)COc2cccc3[nH]cc(C)c23)C(C)(C)C)cc1 (stereo not given)	-4	?	?	?	-7%	50µM*
Cc1ccc(NNC(=O)c2ccno2)cc1C	-9	-3%	1%	6.3µM*	?	79µM*
Nc1c(N2CCOCC2)cc(Cl)c2nonc12	·	4%	-8%	?	-6%	-30%
Cc1cccc(OCCCC(=O)Nc2ccc(S(=O)(=O)Nc3nccs3)cc2)c1C	-7	-20%	?	45µM*	-15%	?
NN/C(=C\[N+](=O)[O-])Nc1ccc(Cl)cc1	-16	3%	?	1.3µM*	12µM*	?
c1ccc(CN2CCC(N3CCC(N4CCCCCC4)CC3)CC2)cc1	2	-11%	?	45µM*	-2%	1.4µM*
COC(=O)c1ccc(N=Cc2c(-c3ccccc3)[nH][nH]c2=O)cc1	-10	14%	?	40µM*	3%	-5%
CCOC(=O)C1CCN(C(=O)c2[nH]c3ccc(OC)cc3c2C)CC1	2	9%	-3%	-4%	5%	-5%
SMILES	PI5P4K alpha inh	HP1b binding inh	BAZ2B inh	G9a block	PLK1 PBD inh	JMJD2A Tudor
O=C(CSc1nnc2scc(-c3ccccc3)n12)NCc1ccco1	-8	12%	-35%	79µM*	5%	-6%
Cc1ccc(-n2nc(C)c3c(C)c(CCC(=O)NCc4ccccc4Cl)c(C)nc32)cc1	·	34%	0%	3%[59 µM]	·	-4%
O=C(CSc1nnc(C2CCCCC2)n1Cc1ccccc1)NCc1ccco1	?	?	-9%	?	27µM*	28µM*
CC1=CS(=O)(=O)CC1Sc1nc(C)n[nH]1 (stereo not given)	0	31%	?	50µM*	-11%	-8%
COc1ccc(NC(=O)c2ccccc2SC)cc1	-2	37%	8%	45µM*	-3%	-6%
Cc1ccc(Cn2c(CN3CCC(C(=O)NCCc4ccccc4)CC3)cc3ccccc32)cc1	·	?	18µM*	8.9µM*	·	40µM*
C[C@H](N)c1nnc(SCC(=O)N(C)C)o1	-1	49%	?	8.9µM*	-7%	?
CN(C)c1ccc(O)c2c1CC1CC3C(N(C)C)C(=O)C(C(N)=O)=C(O)[C@@]3(O)C(=O)C1=C2O (stereo not given in full)	0	3%	·	·	-11%	8.9µM*
CC(=O)NC1=CC(=O)c2nonc2C1=O	·	-8%[57 µM]	·	·	·	?
COCCSc1ccccc1C(=O)Nc1cc(C)on1	·	?	?	1.1µM*	?	-19%
CCN1/C(=C\C=C2\C(=O)N(c3ccccc3)C(=S)N2C)Sc2ccccc21	-22	-33%[57 µM]	·	?	-12%	-22%
COc1ccccc1S(=O)Cc1ccc(C(=O)NC2CCCC2)o1 (stereo not given)	-2	55%	11%	28µM*	-26%	-11%
CN1CCN(CCCNC(=O)c2ccc(/C=C3/Sc4ccccc4N(Cc4cccc(Cl)c4)C3=O)cc2)CC1	-3	-14%	?	40µM*	5%	?
Cc1ccc(-c2csc(=Nc3ccc(F)cc3)n2Cc2ccc3c(c2)OCO3)cc1C	·	?	4.5µM*	14µM*	·	50µM*
Cc1cc(OCC(=O)OCC(=O)N(C)Cc2ccccc2C)ccc1Cl	15	61%	30%	18%[12.7 µM]	-12%	21%
Cc1[nH][nH]c(=O)c1C(c1c(C)[nH][nH]c1=O)c1cn(C)c2ccccc12	-2	-19%	?	·	-18%	?
COc1ccc(CNc2ncncc2-c2cccc(NS(C)(=O)=O)c2)c(OC)c1	·	·	·	-30%[0.501 µM]	·	·
CCc1nc2ccc(C(=O)N3CCN(c4ccc([N+](=O)[O-])cc4)CC3)cc2nc1CC	1	-7%[57 µM]	-29%	2%[0.0925 µM]	0%	-29%
CCN(CC)C(=O)C1CCCN(Cc2ccc(OC)c(C)c2C)C1 (stereo not given)	-2	?	71µM*	?	-5%	1.6µM*
Cc1cccc(NC(=O)CN2C(=O)COc3ccc(S(=O)(=O)Nc4ccccc4)cc32)c1C	·	19%	-8%	-27%[59 µM]	·	-1%
C[C@@H]1CNC(=O)c2c(C(=O)N[C@@H](Cc3c[nH]c4ccccc34)C(=O)OC(C)(C)C)ncn21	-1	·	·	·	7%	·
Cc1ccc(-c2[nH]nc(N)c2N=Nc2cccc(Cl)c2C)cc1	44	-18%	14%	?	0%	?

Bioassay records from PubChem.
